# Test results published in PubChem BioAssay AID618 (Sanford-Burnham Center for Chemical Genomics, 2007).
# Among all 87,000 compounds or so, about 540 (0.62%) were called active. How the calls were made is not given here. Only a selection was taken, and actives are over-represented in it overall. Results with a measured potency or affinity are listed apart.
# Assay: MT1-MMP gene expression reporter suppression – cell-based, luciferase reporter, luminescence (AID 618);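 further: actives suppress MT1-MMP promoter-driven transcription so potencies describe inhibitors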
# Conditions: MT1-MMP promoter luciferase reporter cells
row,SMILES,outcome
1,CCOc1ccc(OCc2ccc(C(=O)N3CCOCC3)cc2)cc1,inactive
2,C=CCNc1ncnc2c1cnn2-c1cccc(C)c1,inactive
3,COc1ccc(-c2n[nH]c(C)c2-c2cc(OC)ccc2O)cc1,inactive
4,COc1ccc(NC(=O)C2C(=O)N(C)C3(C)CC2c2ccccc2O3)cc1 (stereo not drawn),inactive
5,Cc1ccc(C)c(OCCCCn2ccnc2)c1,inactive
6,CCC1(C)Cc2c(sc3nn[nH]c(=O)c23)CO1 (stereo not drawn),inactive
7,CCc1nnc(NC(=O)CN2C(=O)c3ccccc3S2(=O)=O)s1,inactive
8,COc1ccc(C2C(C#N)=C(N)Oc3n[nH]c(-c4ccccn4)c32)c(OC)c1OC (stereo not drawn),inactive
9,O=C(COc1ccc(Br)cc1CO)Nc1ccccc1F,inactive
10,O=S(=O)(c1ccc(Br)cc1)N1CCCN(Cc2ccccc2F)CC1,inactive
11,COCc1nnc(NC(=O)c2sc3ccccc3c2Cl)s1,inactive
12,CCOc1ccccc1N1CCN(C(=O)C2c3ccccc3Oc3ccccc32)CC1,inactive
13,CCOc1ccccc1N1CC(C(=O)N2CCc3ccccc3C2)CC1=O (stereo not drawn),inactive
14,CCn1nc(C)c(NC(=O)CCCSc2nc(-c3ccco3)cc(C(F)(F)F)n2)c1C,inactive
15,CNC(=O)[C@@]1(C)C=C[C@@H](Cc2ccccc2)N1C(=O)OC,inactive
16,COc1ccc(C(=O)Nc2c(F)c(F)c(F)c(F)c2F)c(OC)c1,inactive
17,CCCOC(=O)c1[nH]c2c(c1C)C(=O)CC(c1ccc(OC)c(OC)c1)C2 (stereo not drawn),inactive
18,COc1ccc(-n2c(Cc3cccn3C)nnc2SCC(=O)Nc2cccc(F)c2)cc1,inactive
19,CCC(=O)Nc1cccc(-c2nc3ccccc3o2)c1,inactive
20,CC1CCN(C(=O)COc2ccccc2F)CC1,inactive
21,COc1ccc(NC(=O)c2cnc3sccn3c2=O)cc1,inactive
22,CN(C)/C=N/c1c(C#N)nnn1Cc1ccccc1,inactive
23,CCc1ccc(-c2cn3nc(C)c(C)nc3n2)cc1,active
24,COc1ccc(/C=N/n2cnnc2SCc2ccccc2)cc1,inactive

row,SMILES,outcome
1,CC1CCN(S(=O)(=O)c2ccc3c(c2)C(=NO)c2cc(S(=O)(=O)N4CCC(C)CC4)ccc2-3)CC1,inactive
2,COC(=O)CSc1nnc2n1C(C)(C)Cc1ccccc1-2,inactive
3,CCC(C)C1C(C#N)=C(N)Oc2n[nH]c(-c3ccccc3)c21 (stereo not drawn),inactive
4,COc1ccc(NC(=O)/C(Cl)=C(/Cl)S(=O)Cc2ccc(C)cc2)cn1 (stereo not drawn),active
5,CCC1=Nc2cc(C(=O)NCCCOC(C)C)ccc2Sc2ccccc21,inactive
6,Cc1ccc(-n2nc(C)c3c(C)cc(=O)[nH]c32)cc1,inactive
7,CCCCC(=O)c1ccc(O)cc1O,inactive
8,CCOc1ccc(-c2cc(CCCC(=O)NCCc3ccc(OC)c(OC)c3OC)no2)cc1,inactive
9,Cc1ccc(-n2ncc3c(=O)[nH]c(SCC(=O)N4CCC(C)CC4)nc32)cc1C,inactive
10,CCN1CCN(C(=O)c2cc3c(=O)oc4ccc(C)cc4c3s2)CC1,inactive
11,O=C(NCc1cccnc1)C1CCN(S(=O)(=O)N2CCC3(CC2)OCCO3)CC1,inactive
12,O=C(Nc1ccc2c(c1)OCO2)C(c1ccccc1)N1CCN(C(=O)c2ccco2)CC1 (stereo not drawn),inactive
13,CCOC(=O)c1n[nH]c2ccccc12,inactive
14,c1ccc(-c2cc(-c3nc(-c4ccccn4)no3)c3ccccc3n2)cc1,inactive
15,COc1ccc(C)c(S(=O)(=O)Nc2ccc(OCC(=O)O)cc2)c1,inactive
16,Nc1nc(-c2ccccc2)cs1,inactive
17,COc1ccc(N2CCN(C(=O)CSc3nnc(-c4cccnc4)n3-c3ccc(F)cc3)CC2)cc1,inactive
18,CC(C)OC(=O)C(C)Oc1ccc(C(=O)NCCc2ccccc2)cc1 (stereo not drawn),inactive
19,Cc1ccnn1CCSCC(=O)O,inactive
20,Clc1cc(NCc2cccs2)ccc1N1CCOCC1,inactive
21,C=CCOC(=O)C1=C(C)NC(=O)NC1c1cn(-c2ccccc2)nc1-c1cccs1 (stereo not drawn),inactive
22,COc1cc2c(cc1OC)C1C/C(=N\O)C(CC(C)C)CN1CC2 (stereo not drawn),inactive
23,COc1ccc(CNC(=O)Nc2ccc(C)cc2)cc1,inactive
24,N#CC1=C(N)Oc2c(ccc3cccnc23)C1c1cccnc1 (stereo not drawn),inactive

row,SMILES,outcome
1,Cc1ccc(S(=O)(=O)N(CC(=O)N2CCC(C(N)=O)CC2)Cc2ccc(F)cc2)cc1,inactive
2,CCCC1(C(=O)OC)NC(c2cc(OC)c(OC)c(OC)c2)C2C(=O)N(CC)C(=O)C21 (stereo not drawn),inactive
3,CCOCCCn1c(SCC(=O)NC(C)(C)C)nc2ccccc2c1=O,inactive
4,O=C(NCCCn1ccnc1)c1cc2c(s1)CCCCC2,inactive
5,CCC(=O)Nc1ccc(NC(=O)c2ccccn2)cn1,inactive
6,O=C(Nc1nc2ccccc2s1)c1ccc(Cl)s1,inactive
7,COC(=O)c1ccc(C(NC(=O)OCc2ccccc2)/C(F)=C/[C@@H](C)C(=O)NCc2ccc(OC)c(OC)c2)cc1 (stereo partly drawn),inactive
8,O=C(Nc1ccc(Cc2ccncc2)cc1)c1ccc(S(=O)(=O)N2CCOCC2)cc1,inactive
9,Cc1oc(-c2ccc3c(c2)OCCO3)cc1C(=O)NC(CCC(=O)O)C(=O)O (stereo not drawn),inactive
10,CC(C)N(CCCNC(=O)CC1Oc2ccccc2NC1=O)Cc1ccccc1 (stereo not drawn),inactive
11,C/C=C/c1ccc(OCCCNC)c(OC)c1,inactive
12,CCOC(=O)CS(=O)(=O)c1nc(-c2ccc(F)cc2)cc(C(F)(F)F)n1,active
13,COc1cc(C2C(C#N)=C(C)NC3=C2C(=O)CC(C)(C)C3)cc(OC)c1O (stereo not drawn),inactive
14,Cc1cc(OCCCCCNCCO)cc(C)c1Cl,inactive
15,CCCc1cc2c(n1CCc1ccc(Cl)cc1)C(C)C1CN(C(=O)c3ccccc3)C(C)(C(=O)OC)C21 (stereo not drawn),inactive
16,O=C(O)c1ccccc1C(=O)N1CCN(c2cccc(Cl)c2)CC1,inactive
17,c1ccc(-c2noc(CSc3nnc(Cc4cccs4)n3-c3ccccc3)n2)cc1,inactive
18,O=C(Nc1ncc(Cc2ccccc2)s1)C1COc2ccccc2O1 (stereo not drawn),inactive
19,COCCn1c(-c2ccccc2F)n[nH]c1=S,inactive
20,CN(C)S(=O)(=O)c1ccc2nc(NC(=O)c3cccs3)sc2c1,inactive
21,CCOC(=O)C1CCN(C(=O)CN(c2cccc(C(F)(F)F)c2)S(C)(=O)=O)CC1,inactive
22,CC(C)CCOC(=O)C1C(c2ccccc2)C(C(=O)O)C1c1ccccc1 (stereo not drawn),inactive
23,COCCn1c(SCc2cnc(-c3ccccc3)s2)nnc1-c1ccncc1,inactive
24,Cc1cc(NC(=O)c2ccc3c(c2)OCO3)no1,inactive

row,SMILES,outcome
1,c1cc2c(cc1C1CCCCC1)c1c3n2CCCNC3CCC1 (stereo not drawn),active
2,C=CCn1c(SCC(=C)C)nc2c1c(=O)[nH]c(=O)n2C,inactive
3,COc1ccccc1N(CC(=O)NC1CCCC1)C(=O)CCC(=O)Nc1cc(C)on1,inactive
4,O=C(NCCN1CCOCC1)c1ccc(F)cc1,inactive
5,CSc1cc(-c2ccccc2)n(Cc2ccc(Cl)cc2Cl)c(=O)c1C#N,inactive
6,CC1=CCC(C(=O)O)C(C(=O)Nc2nc3ccc(S(C)(=O)=O)cc3s2)C1 (stereo not drawn),inactive
7,CC(=O)Nc1ccc(SCC(=O)c2cc(C)n(C)c2C)cc1,inactive
8,CC(=O)Oc1ccc2oc(C)c(C(=O)N3CCOCC3)c2c1,inactive
9,c1ccc2oc(SCc3cn4ccccc4n3)nc2c1,inactive
10,Cc1ccc(S(=O)(=O)Nc2ccnc3ccccc23)cc1,inactive
11,CCOc1ccccc1C(=O)N1CCN(c2cccc(Cl)c2)CC1,active
12,CCCCOc1ccc(CN2CCCCC2)cc1,inactive
13,Cc1cc(C(=O)NCCCN2CCOCC2)n(-c2ccccc2)n1,inactive
14,COc1ccc(CCN(C(=O)c2ccccc2)C2=CC3CCC(C2)N3C)cc1OC (stereo not drawn),inactive
15,O=C(CSc1ccc(-c2nc3ccccc3[nH]2)cn1)N1CCN(C(=O)c2ccco2)CC1,inactive
16,CCCC(=O)c1ccc(N2CCOCC2)c(F)c1,inactive
17,COc1ccccc1C(=O)N1CCN(c2cccc(Cl)c2)CC1,inactive
18,COc1cc(C(N)=O)ccc1OCc1ccccc1,inactive
19,COc1ccc(-c2nn(C)c3sc(C(=O)NCc4ccco4)cc23)cc1OC,inactive
20,COC(=O)Cc1ccc(NC(=O)c2ccc(Br)o2)cc1,inactive
21,O=C(NC1=NCCS1)C1COc2ccccc2O1 (stereo not drawn),active
22,CS(=O)(=O)c1ccc2nc(NC(=O)c3cccs3)sc2c1,active
23,CCOC(=O)CNC(=O)c1cn(CC(C)C)c(=O)c2cc(OC)c(OC)cc12,inactive
24,COC(=O)C(C)Sc1ncnc2c1nnn2-c1ccc(F)cc1 (stereo not drawn),inactive

row,SMILES,outcome
1,CN(CC(=O)NCCN1CCCCCC1)S(=O)(=O)c1cccc2nsnc12,inactive
2,CCn1cc(Br)c(C(=O)Nc2cccc(SC)c2)n1,inactive
3,O=C(CN1CCN(C(=O)c2ccco2)CC1)Nc1c2c(nc3c1CCC3)CCCC2,inactive
4,CCC1(c2ccccc2)NC(=O)N(CC(=O)Nc2cccc(C#N)c2)C1=O (stereo not drawn),inactive
5,C=CCc1cccc(/C=N/n2c(C)nnc2C)c1O,inactive
6,Cc1cc2c(N)cccc2nn1,inactive
7,COc1ccc(-n2nnnc2S(=O)(=O)Cc2ccc(C(=O)O)cc2)cc1,inactive
8,CCN(CC)CCCNC(=O)c1sc2nc(-c3ccc(F)cc3)cn2c1C,inactive
9,CC1=C(C(=O)OC(C)C)C(c2cccc(F)c2)N2C(=O)C(C)SC2=N1 (stereo not drawn),inactive
10,COc1ccc(C(=O)Nc2ccccc2C(=O)NCCN2CCOCC2)cc1,inactive
11,CCn1c(SCC(=O)c2cc(C)n(CC3CCCO3)c2C)nc2ccccc21 (stereo not drawn),inactive
12,CCOc1ccc(N(CC(=O)NCC2CCCO2)S(=O)(=O)c2ccc(SC)cc2)cc1 (stereo not drawn),inactive
13,CCOc1ccc(C2=Nn3c(nnc3-c3ccc(OC)cc3)SC2)cc1,inactive
14,COCCn1c(C)cc(C(=O)COc2nc3ccccc3nc2C)c1C,inactive
15,Cc1cc(C)nc(NC2=NC3CCCCC3N2)n1 (stereo not drawn),inactive
16,Cc1nnc(SCCn2c(N3CCN(C)CC3)nc3c2c(=O)[nH]c(=O)n3C)s1,inactive
17,O=C(OCn1ncc(Br)c(Br)c1=O)c1c(F)cccc1F,active
18,O=C(Nc1ccc(N2C(=O)C3C4C=CC(C4)C3C2=O)cc1)Nc1nncs1 (stereo not drawn),inactive
19,CC1(C)CC(=O)C2=C(C1)N(CCN1CCOCC1)C1=C(C(=O)CC(C)(C)C1)C2c1cccc(F)c1,inactive
20,COc1ccc(C)cc1NC(=O)CSc1nnc(CC(=O)Nc2ccccc2C)n1C,inactive
21,COC(=O)c1ccccc1S(=O)(=O)Nc1ccc(OC)nc1,inactive
22,O=C(c1cc(-c2cccs2)nc2ccccc12)N1CCN(S(=O)(=O)c2cccc(F)c2)CC1,inactive
